Screening data (PubChem BioAssay)
KCNQ2 block: inhibitors of rat KCNQ2 potassium channel; CHO-K1 KCNQ2, FluxOR thallium flux, 20 min; hits give low values; B-score at 10 µM; hit rate 1.1% among 310,000; AID 2156;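 active = fluorescence ratio B-score at most minus 3 library SDs, with starting brightness B-score within 2 library SDs, cut at about -5.5 in these data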
KCNQ2 enhance: KCNQ2 (rat) channel potentiation | O88943 | hit rate 0.54% among 310,000 | CHO-K1 KCNQ2, FluxOR thallium flux fluorescence; hits give high values | B-score at 10 µM | AID 2239;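 active = fluorescence ratio B-score at least 3 SD of library B-scores, with initial fluorescence B-score within 3 of them, cut at about 5.3 in these data; same plate scores as AID 2156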;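 also: B-score of peak minus minimum over baseline fluorescence ratio after K+ and Tl+ stimulus; positive B-score means potentiation of KCNQ2 with more thallium influx and brighter signal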
* = called active by the depositor; i = inactive; nt = not tested or not shown. Shown are actives, neighbours in structure and some others; about 1.6% of the full set was active somewhere.

SMILES	KCNQ2 block	KCNQ2 enhance
O=C(CC12CC3CC(CC(C3)C1)C2)NC(Cc1ccccc1)C(=O)O (stereo not given)	i	0.32
CCC1(c2ccc(Cl)cc2)NC(=S)N(c2ccc(C)cc2)N1 (stereo not given)	i	17*
O=C1CN(CC(=O)Nc2cccc(Cl)c2Cl)c2ccccc2N1	i	nt
COc1ccc(N2CCN(C(=O)c3oc4ccccc4c3NC(=O)Cc3cccc(OC)c3)CC2)cc1	-5.8*	-5.8
Cc1ccc(Nc2nc(N)[nH]c(=O)c2N=O)cc1	i	0.07
Cc1nc(N2CCN(c3ccccn3)CC2)c2c(C)c(C(=O)Nc3c(C)cc(Br)cc3C)sc2n1	-7.9*	-7.9
O=S(=O)(c1ccc(Br)cc1)c1nc(-c2ccco2)oc1NCC1CCCO1 (stereo not given)	i	0.36
Cc1ccc(C(=O)Nc2cccc3cccnc23)cc1C	i	nt
O=C(c1ccc(Cn2c(=S)[nH]c3ccccc3c2=O)cc1)N1CCN(c2ccccn2)CC1	i	nt
O=C(NC(=O)c1ccc(Cl)cc1)OC1CCCCC1	i	1.5
Cc1nc(NC(=S)NC(=O)c2cccs2)ccc1Br	i	9.4*
COc1cc(/C=C(\C#N)C(=O)N2CCOCC2)cc(Br)c1O	i	nt
Cc1cccc(/C=N/NC(=O)c2c(-c3ccccc3)noc2C)c1O	i	nt
O=[N+]([O-])c1ccc2c(c1)C=C1CCCCC1(N1CCCCC1)O2 (stereo not given)	-5.7*	-5.7
CC1=Nc2ccc(Br)cc2C(c2ccccc2)N1CC(=O)NN (stereo not given)	i	1.6
O=C1c2ccccc2NC(c2ccc(F)cc2)N1Cc1ccco1 (stereo not given)	i	0.53
O=C1CCC(=O)N1c1ccc(NC2CCN(Cc3ccccc3)CC2)c([N+](=O)[O-])c1	i	nt
COc1cccc(-c2cc3nc4c(c(N5CCC6(CC5)OCCO6)n3n2)CCC4)c1	-7*	-7
CCCCn1c(SCc2nc3ccccc3s2)nc2ccccc2c1=O	-7.8*	-7.8
Cc1ccc(-c2nc3ccccc3c(=O)n2NC(=O)COc2ccccc2)cc1	-6.8*	-6.8
Cc1ccc(C)c(N2CCN(c3ncccc3[N+](=O)[O-])CC2)c1	-6.6*	-6.6
CCOC(=O)C(CCCOc1cccc(CC)c1)C(=O)OCC	i	nt
COc1cc(C(=O)NC(=S)N(CCc2ccccc2)CCc2ccccc2)cc(OC)c1OC	i	18*
O=C(C1=C[C@@H](C2CCCCC2)C[C@@H](OCCCCO)O1)N1CCN(Cc2ccccc2)CC1	-5.7*	-5.7
Cc1onc(-c2c(Cl)cccc2Cl)c1C(=O)c1ccc(F)cc1	i	6.8*
SMILES	KCNQ2 block	KCNQ2 enhance
Cc1ccccc1NC1=NC(=S)N(c2ccccc2)C12CCCCC2	i	5.5*
COc1ccc(OCC(=O)NNC(=S)NC(=O)c2ccc(Br)o2)cc1	i	nt
O=C(NC(Nc1nc2ccc([N+](=O)[O-])cc2s1)(C(F)(F)F)C(F)(F)F)c1ccccc1Cl	-10*	-10
Cc1nnc(SC(C)C(=O)Nc2ccc(Cl)cn2)n1Cc1ccccc1 (stereo not given)	-6.2*	-6.2
c1ccc(CC2CCN(C3=Nc4cccc5cccc3c45)CC2)cc1	-6*	-6
Cc1noc(C)c1CCC(=O)NC1CCCN(Cc2ccc(CC(C)C)cc2)C1 (stereo not given)	i	nt
Cc1cccc(NC(=O)CSCC(=O)OCc2ccccn2)c1	i	nt
COc1cc(OC)c2c(-c3ccccc3)cc(=O)oc2c1C(CCN1CCCC(C)C1)c1ccc(N(C)C)cc1 (stereo not given)	i	nt
Cc1cc(C)cc(NCc2cc3c(cc2[N+](=O)[O-])OCO3)c1	-6.2*	-6.2
COc1ccc(C)cc1Nc1n[n+](-c2ccccc2)c(-c2ccc(OC)c(OC)c2OC)s1	i	nt
CC(OC(=O)COc1ccccc1Cc1ccccc1)C(=O)N(C)c1ccccc1 (stereo not given)	i	nt
COc1ccccc1CNC(=O)CCCNC(=O)Cn1cnc2sc(C)c(C)c2c1=O	i	nt
Cc1ccc(/C=N/NC(=O)Cn2nnc(N)n2)o1	i	nt
CC1CCCCC1NC(=S)NC(=O)c1sc2ccccc2c1Cl (stereo not given)	i	0.2
CCOC(=O)C1=C(C)N(c2ccccc2)C(=O)/C1=C\c1ccco1	-6*	-6
O=C(CCc1ccccc1)NC(=S)Nc1cc(C(F)(F)F)ccc1N1CCOCC1	-6.2*	-6.2
O=Nc1c(O)n(Cc2ccc(Cl)cc2Cl)c2ccccc12	-8*	-8
COc1ccc(OC)c(NC(=O)c2ccc(-c3cccs3)cc2)c1	i	0.98
CCc1nnc(NC(=O)CCC(=O)N2CCN(Cc3ccc(OC)c(F)c3)CC2)s1	i	0.11
CCN(c1ccccc1)S(=O)(=O)c1ccc(C(=O)Nc2ncccc2O)cc1	i	nt
Cc1ccc(Cl)cc1N1CCN(S(=O)(=O)c2c(C)[nH]c(C)c2C(=O)N2CCCCC2)CC1	-7.2*	-7.2
C/C(Cl)=C\Cn1c(O)c(N=NC(N)=S)c2cc(Br)ccc21	i	9.2*
CNC(=O)c1ccc(C)c(NC(=O)C2=C(C)OCCS2)c1	i	0.64
Cc1cccc2[nH]c(CN(C)Cc3nc(CC4CC4)no3)nc12	i	nt
COc1ccccc1/C=C1\SC(=S)N(CCC(=O)Nc2cccc(O)c2)C1=O	i	nt
SMILES	KCNQ2 block	KCNQ2 enhance
O=C(COC(=O)c1ccc(Br)o1)Nc1cccc(S(=O)(=O)N2CCCCCC2)c1	i	1.7
COc1cccc(NC(=O)C(C)SCc2ccccc2)c1 (stereo not given)	i	0.63
O=C(Nc1ccc(S(=O)(=O)N2CCCC2)cc1)c1cc(F)c(F)cc1Cl	i	1.2
Cn1c(=O)n(C)c2cc([N+](=O)[O-])c(N3CCN(CCO)CC3)cc21	i	nt
C=CCN1C(=O)[C@@H]2Cc3c([nH]c4ccccc34)C(c3cc(OC)c(OC)c(OC)c3)N2C1=S (stereo not given in full)	-6.1*	-6.1
O=[N+]([O-])c1cc(C(F)(F)F)ccc1Sc1ccc2ccccc2n1	i	nt
CN(C)S(=O)(=O)c1ccc(N2CCCC2)c(C(=O)Nc2ccc(C(N)=O)cc2)c1	i	nt
CC1C(=O)NN=C1C(=O)N/N=C/c1cccs1 (stereo not given)	i	nt
C/C(=N\OCc1nc2ccccc2c(=O)n1/N=C/c1cc(C)cc([N+](=O)[O-])c1O)c1ccccc1	-8.3*	-8.3
COc1cccc(N(CC(=O)NCc2ccco2)C(=O)CCC(=O)Nc2nccs2)c1	i	0.38
COc1ccc(C(C)NC(=S)NC2CCCC2)cc1OC (stereo not given)	i	0.16
Cc1cc(Oc2ccc(=O)[nH]n2)nc(Cl)n1	i	2
CC1(C)CC(c2nc(-c3ccc(Br)cc3)cs2)CCS1 (stereo not given)	i	nt
Oc1ccc(-c2nc3ccccn3c2NCc2ccco2)cc1	-5.8*	-5.8
COc1cc(/C=C/c2ccc3cccc(OC)c3n2)c(OC(C)=O)c([N+](=O)[O-])c1	-5.6*	-5.6
COc1ccccc1-c1ccc(SCc2cccc(C)c2)nn1	-6.2*	-6.2
O=C(CSc1nc2ccccc2c(=O)n1Cc1ccco1)NCc1ccco1	i	1.1
Cc1ccccc1C(=O)NCCCNC(=O)c1ccccn1	i	0.25
COc1ccc(C(=O)NNC(=O)OC(C)(C)C)cc1	i	nt
COC(=O)c1cc(NC(=O)c2cccc(C(F)(F)F)c2)c(=O)oc1C	i	nt
Cc1ccc(N=Nc2c(N)[nH]n3c(=O)cc(-c4ccccc4)nc23)cc1	i	4.3
COc1cc([N+](=O)[O-])ccc1NC(=O)NNC(=O)C(C)Oc1ccc(F)cc1F (stereo not given)	i	nt
